Structures are written as SMILES. The whole screen tested about 360,000 compounds, of which about 17,000 (4.7%) were called active. Roughly 5% stayed inconclusive and do not appear here. Cut-off read from the data, not from the text of the source: active = activity change below about -50%; inconclusive = mostly about -30% to -49%; inactive = weaker than that. Shown is part of a subset that was picked to be rich in actives.
% is set by controls: 0 for no effect and ±100 for the full control effect.

A short description of the test: qHTS for Inhibitors of Inflammasome Signaling: IL-1-beta AlphaLISA Primary Screen. As to conditions: THP-1 LPS/ATP IL-1B secretion, 16 h; at 57.5 µM, stronger effect = lower value. In outline:
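Secreted IL-1B measured by AlphaLISA bead assay after 16 h compound exposure of THP-1 cells; compounds (final up to 57.5 uM) added 1 h before LPS (250 ng/mL) and ATP (1.25 mM) stimulation; lower signal means less secretion.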
As for `Cc1ccc(OCCNC(=O)c2cccc(S(=O)(=O)N3CCN(Cc4ccccc4)CC3)c2)cc1`, the activity change was -14.6% (inactive).

On to `CC1(C(=O)NS(=O)(=O)c2ccccc2)CCN1C(=O)Cc1ccc(-c2ccccc2)cc1` (stereo not given), for which the activity change was -14.7% (inactive).

Regarding `CS/C(=C\[N+](=O)[O-])Nc1ccc(C)cc1`, the activity change was -131% (active).

For the compound `COc1cccc(-c2cc3nc4c(c(N5CCC6(CC5)OCCO6)n3n2)CCCC4)c1`, the activity change was -96.1% (active).

On to `COc1ccc(CCC(=O)Nc2ccc(Cl)c(S(=O)(=O)N3CCOCC3)c2)cc1OC`, for which the activity change was -24.7% (inactive).

On to `Cc1cc(NC(=O)COc2ccc([N+](=O)[O-])cc2)no1`, for which the activity change is -22.5% (inactive).

For `CCCOc1ccc(NC(=O)C2CCCNC2=O)cc1` (stereo not given), the activity change is -6.06% (inactive).

With `Cc1ccccc1C(CC(=O)c1cccs1)C(C#N)C#N` (stereo not given), the activity change was -107% (active).

As to `Cc1ccc(S(=O)(=O)N2C[C@H]3C(=O)C[C@@H](c4cccc5ccccc45)N(S(=O)(=O)c4ccc(C)cc4)[C@H]3C[C@H]2c2ccc(Cl)cc2)cc1`, the activity change is 0.625% (inactive).

Regarding `COc1cccc(NC(=O)C2(C)CCN2Cc2ccccc2Cl)c1` (stereo not given), the activity change is -11.6% (inactive).

Consider `C[n+]1cccc(C(=O)O)c1`, for which the activity change was -10.8% (inactive).

Take `CCCCc1nc(SCC(=O)Nc2nnc(C(C)C)s2)n[nH]1`: the activity change was 10.5% (inactive).

As for `O=C(c1cccs1)n1nc(NCc2ccccc2)nc1NCc1ccccc1`, the activity change is -57.7% (active).

Take `COC(=O)C1(C(=O)OC)C[C@H](c2ccccc2)N(Cc2ccccc2OC)[C@@H]1c1ccccc1`: the activity change was 12.2% (inactive).

Take `COc1ccccc1-n1c(SCC(=O)Nc2ccc(Cl)cc2)nc(O)c(Cc2ccccc2)c1=O`: the activity change is 0% (inactive).

As for `CCOCCCNc1c(CC)c(C)c(C#N)c2nc3ccccc3n12`, the activity change is -7.67% (inactive).

As for `Cc1ccc(Cc2c(-c3ccccc3)nc3ccc(Cl)cn23)cc1`, the activity change is 1.06% (inactive).

Consider `CCCCCCn1c(=O)n2n(c1=O)C[C@]1(OC(=O)NCc3ccc(OC)c(OC)c3)CN(S(=O)(=O)c3ccc(C)cc3)C[C@]1(O)C2`, for which the activity change is -2.71% (inactive).

On to `Cc1ccc(-c2csc(C(C#N)=C(O)CN3CCN(C(=O)c4ccco4)CC3)n2)cc1`, for which the activity change was -7.72% (inactive).

As for `CCCN(CCC)c1nc2c(C)cccn2c(=O)c1/C=C1/SC(=S)N(Cc2ccco2)C1=O`, the activity change is 8.74% (inactive).

With `CCOC(=O)C(C(=O)c1ccccc1)C(c1ccccc1)c1nccc2ccccc12` (stereo not given), the activity change is 11.3% (inactive).

With `COC(=O)c1ccc(C23CC4(C2)[C@H](CN(Cc2cccnc2)[C@@H]4c2ccccc2)C3c2ccc(Cl)nc2)cc1` (stereo not given in full), the activity change was 24% (inactive).

Consider `COCCNc1nc(NCc2ccc(NC(C)=O)cc2)c2sccc2n1`, for which the activity change was 29.5% (inactive).

On to `Cc1cc(OC(=O)c2ccccc2)c([N+](=O)[O-])c(=O)[nH]1`, for which the activity change is -9.86% (inactive).

For the compound `CC(C)=CCCC1(C)C=Cc2c(ccc3c2[nH]c2cc(O)c(C)cc23)O1` (stereo not given), the activity change was -71.6% (active).

Turning to `CC(CN1CCCCC1)c1ccccc1` (stereo not given), the activity change is 11.2% (inactive).

For `Cc1cc(C)cc(C(=O)N2CCN=C2SCc2ccc([N+](=O)[O-])cc2)c1`, the activity change was 7.28% (inactive).

Take `CCCCCCN1CCN(C2CN(Cc3cn(Cc4ccc(F)cc4)nn3)S(=O)(=O)C2)CC1` (stereo not given): the activity change is 18.3% (inactive).

Turning to `Cc1ccccc1Cn1c(C)c(C(=O)NCc2cccc(C(F)(F)F)c2)sc1=O`, the activity change was -29.1% (inactive).

For `Cc1cccc(-n2c(SCC(N)=O)nc3c(c2=O)C2(CCCCC2)Cc2ccccc2-3)c1`, the activity change is -72.3% (active).

Regarding `Clc1ccc(C[n+]2cc(-c3ccc(Cl)cc3)n3c2CCC3)cc1`, the activity change is -53.1% (active).

As to `COc1cc(OC)cc(-c2nc3ccccc3c(=O)n2NC(=O)c2cccnc2Cl)c1`, the activity change is -0.823% (inactive).

As for `COc1ccc(CCNC(=S)N2CCN(S(=O)(=O)c3ccc(Cl)cc3)CC2)cc1`, the activity change was 0% (inactive).

For the compound `Cc1ccc(C=O)c([B-](F)(F)F)c1`, the activity change was 5.57% (inactive).

`CCCc1nc2sc3c(c2c(=O)n1NC(=O)CCCl)CCCC3`: the activity change was -96.6% (active).

Regarding `Clc1ccc(-c2cc(-c3ccccn3)on2)c(Cl)c1`, the activity change is 0% (inactive).

For the compound `O=C(CSc1ncn[nH]1)Nc1nsc(-c2ccccc2)n1`, the activity change was 10.9% (inactive).

With `Cc1ccc(-c2c[n+](CC(=O)Nc3ccccc3)c3n2CCC3)cc1`, the activity change was -60.8% (active).

For the compound `Cn1cc(CCC(=O)NCc2ccc3c(c2)OCO3)c2ccccc21`, the activity change is 0% (inactive).

In the case of `CCOC(=O)C1=C(COC(=O)[C@H](C)NS(=O)(=O)c2ccccc2F)NC(=O)NC1C` (stereo not given in full), the activity change was -51.3% (active).

As to `CCc1ccc(CNC(=O)C2CCN(c3nnc(C)c4c(C)n(-c5ccc(C)cc5)nc34)CC2)cc1`, the activity change is -55% (active).

Regarding `O=C(c1cccs1)N1C[C@H](n2cc(C3CC3)nn2)[C@@H](O)C[C@@H]1c1ccccc1`, the activity change is 0.261% (inactive).

In the case of `NC1=NOC(=O)C1C1CCCCC1` (stereo not given), the activity change was -14.1% (inactive).

As for `CCOc1ccc(-n2c(N)c(C(=O)NCC3CCCO3)sc2=S)cc1` (stereo not given), the activity change was -28.6% (inactive).

Turning to `COc1cccc(-c2cc3nc(NCc4ccccc4OC)n(C)c(=O)c3s2)c1`, the activity change was 0.83% (inactive).

With `O=C(/C=C/NNC(=O)c1cccc(Br)c1)c1ccccc1`, the activity change is -15.9% (inactive).

For the compound `O=S(=O)(Cc1cc(Sc2ccccc2)nc(-c2ccccc2)n1)c1ccccc1`, the activity change is 0% (inactive).

As to `CN(C(=O)CN1CCN(c2cc(-c3ccc(OCc4ccccc4)cc3)ncn2)CC1)c1ccccc1`, the activity change was 8.46% (inactive).

`COc1ccccc1NC(=O)Nc1nc(CC(=O)Nc2ccccc2F)cs1`: the activity change was -1.21% (inactive).

Take `O=S(=O)(c1ccc(Br)cc1)c1nc(-c2ccccc2)oc1NCc1cccnc1`: the activity change is -18.2% (inactive).

As for `COc1ccc(COC(=O)NC(C(=O)O)c2ccccc2)cc1` (stereo not given), the activity change was 7.03% (inactive).

Regarding `CCOc1ccc(C(C)=O)cc1COC(=O)c1cnc(Cl)c(Cl)c1`, the activity change was -108% (active).

As for `C=CCOc1ccc(/C=N/NC(=O)C(C)Sc2ccccn2)cc1OCC` (stereo not given), the activity change was -1.69% (inactive).

As for `O=[N+]([O-])c1ccc(C(S(=O)(=O)Cc2ccccc2)S(=O)(=O)Cc2ccccc2)cc1`, the activity change was -14.4% (inactive).

On to `CC12c3ccccc3C(c3ccccc31)C1C(=O)N(Cc3cccnc3)C(=O)C12` (stereo not given), for which the activity change was -50.6% (active).

As to `CC(=O)OCC1(O)CC23CCC4c5ccoc5CCC4(C)C2CCC1C3` (stereo not given), the activity change was -29.5% (inactive).

Consider `C#Cc1ccc(NC(=O)C2(C)CCN2C(=O)Cc2ccc(-c3ccccc3)cc2)cc1` (stereo not given), for which the activity change was -2.2% (inactive).

Consider `O=C(NCCc1ccccn1)c1cc(C(=O)C2CCCCC2)c[nH]1`, for which the activity change is 3.93% (inactive).

Take `COc1ccc(-n2nc3c(N4CCC(C(=O)NCc5ccccc5)CC4)nnc(C)c3c2C)cc1`: the activity change was -9.21% (inactive).

In the case of `COc1cc(CN2CCNC(=O)C2CC(=O)NCCc2ncccc2C)cc(OC)c1` (stereo not given), the activity change was 16.2% (inactive).

(Values after PubChem BioAssay AID743279 (National Center for Advancing Translational Sciences (NCATS), 2014).)
